From the supplement of paper PMC13094657
± gives the standard deviation of the averaged measurements.

The molecules below were run on MDA-MB-231 (assay: kynurenine production, fold change vs DMSO IFNg/TNF control; higher = more kynurenine produced (less inhibition)). Conditions: pre-treatment time: 18 h then 24 h IFNg/TNF.
How it was run: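 In 96-well plates, MDA-MB-231 cells (7 × 10^4/well) were given 24 h to settle, pre-treated for 18 h with each natural product in 0.1% DMSO, and stimulated for 24 h with IFNγ (1 U/ml) and TNF (6.25 ng/ml) at 37°C. Supernatants were processed with trichloroacetic acid and p-dimethylaminobenzaldehyde and read at 492 nm against 0–100 μM standards. In the first screening round, kynurenine production, as fold change over same-plate cytokine-stimulated vehicle wells, was averaged over duplicate plates.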

Compound | kynurenine production
C[C@@H]1CC[C@@]2(OC1)O[C@H]1[C@@H](O)[C@H]3[C@@H]4CC[C@H]5C[C@@H](O[C@@H]6O[C@H](CO)[C@H](O[C@@H]7O[C@H](CO)[C@@H](O)[C@H](O[C@@H]8OC[C@@H](O)[C@H](O)[C@H]8O)[C@H]7O[C@@H]7O[C@H](CO)[C@H](O)[C@H](O[C@@H]8O[C@H](CO)[C@@H](O)[C@H](O)[C@H]8O)[C@H]7O)[C@H](O)[C@H]6O)[C@H](O)C[C@]5(C)[C@H]4CC[C@]3(C)[C@H]1[C@@H]2C [Digitonin] (compound dose: 10 uM) | 0.617 ± 0.019
CC(=O)O[C@H]1[C@H]2[C@@H](OC(=O)Cc3ccccc3)[C@@H](C)C[C@]2(OC(C)=O)C(=O)/C(C)=C/[C@@H]2[C@H](CC[C@@]13CO3)C2(C)C [Euphorbiasteroid] (compound dose: 10 uM) | 0.997 ± 0.02
COc1cc2c(cc1OC)-c1c(OC)c(OC)cc3c1[C@H](C2)N(C)CC3 [(S)-Glaucine (Alkaloid purified from Papaver somniferum)] | 0.905 ± 0.052
CN1C2CCC1CC(O)C2 (stereo not drawn) [Tropine] (compound dose: 10 uM) | 0.902 ± 0.2
CC(=O)OC12COC1CC(O)C1(C)C(=O)C(O)C3=C(C)C(O)CC(O)(C(OC(=O)c4ccccc4)C21)C3(C)C (stereo not drawn) [10-Deacetylbaccatin III] (compound dose: 10 uM) | 0.849 ± 0.18
O=C(/C=C/c1ccccc1)OC[C@H]1O[C@@H](O[C@@H]2OC=C[C@H]3[C@H](O)[C@@H]4O[C@]4(CO)[C@@H]23)[C@H](O)[C@@H](O)[C@@H]1O [Picroside I] (compound dose: 10 uM) | 0.923 ± 0.05
CC(=O)OC[C@]12[C@H](OC(C)=O)[C@H](OC(C)=O)[C@@H]3[C@@H](OC(C)=O)[C@@]14O[C@@]3(C)COC(=O)c1cccnc1CCC(C)C(=O)O[C@@H]([C@H](OC(=O)c1ccco1)[C@@H]2OC(C)=O)[C@]4(C)O (stereo partly drawn) [Wilforgine] (compound dose: 10 uM) | 1.04 ± 0.077
C/C=C(/C)C(=O)O[C@H]1[C@@H]2[C@H](C)C(=O)O[C@@H]2C[C@@H](C)[C@@H]2C=CC(=O)[C@]21C [Brevilin A] (compound dose: 10 uM) | 0.132 ± 0.017
